The structures appear in SMILES notation. This is part of a sample that, as a whole, favours compounds with a hit. Of some 83,000 tested, about 20% had one in any assay.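 Note: values are percent growth. 100 is the growth of untreated cells, values between 100 and 0 indicate rising inhibition; between -100 and 0 indicates cell death.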 A number with no mark means an inactive call. Active and inactive are the calls of the source.

For the test, the system named is MOLT-4 leukemia. Put plainly: NCI-60 one-dose screen, 48 h (100 = growth as untreated, 0 = no growth, -100 = all killed). The settings on record: 10 µM unless noted. On the procedure: Growth inhibition of the MOLT-4 human tumor cell line is measured as a screen for anti-cancer activity. Cells are grown in 96 well plates and exposed to the test compound for 48 hours. Compounds are tested at a single concentration, which is 10^-5 M for most compounds. The reported endpoint is percent growth (GI% or GIPRCNT), where numbers from 0 - 100% represent growth inhibition, and numbers from -100% - 0 represent cell death. For example, a value of 40 represents 60% growth inhibition. A value of 0 means no net growth occurred over the course of the experiment. A value of -40 indicates 40% of cells at the beginning of the experiment died by the end of the experiment. A value of -100 means all cells are dead at the end of the experiment.
NCI-60 Human Tumor Cell Lines Screen was performed using the standard one-dose NCI protocol, which is described in more detail at https://dtp.cancer.gov/discovery_development/nci-60/default.htm.
Compounds with GIPRCNT values below 10 were considered active. Activity score was based on GIPRCNT using the following formula: […]
Score is 0 for GIPRCNT values of 100 or above, 50 for GIPRCNT values of 0, and 100 for GIPRCNT values of -100.
For the compound `O=C(NCCN1CCOCC1)OCc1nc2nc(Cl)nc(N3CCOCC3)c2[nH]1`, the growth was 19%. The result for `COc1cc(NCCN(CC(C)C)C2CCCC2)c2ncccc2c1` reads 90.9%; that for `Nc1c(C(=O)Nc2cccc3ccncc23)sc2nc3c(cc12)C(=O)CCC3`, 85.2%. The result for `CCCCCCCCOC(=O)c1ccc(O)c(OC)c1` reads 12.9%; that for `CCCCCCC/C=C/[C@H]1O[C@]2(O)C(=O)C=C3C[C@@H](O[C@@H]4O[C@H](CO)[C@@H](O)C(O)[C@@H]4O)C[C@@H]3[C@H]2C=C1C` (stereo not given in full), -6.66% (active); that for `FC(F)(F)c1cccc(Oc2ccc(Nc3ncnc4ccc(OCCCN5CCOCC5)cc34)cc2Cl)c1`, 34.3%. The result for `N/C(=N\N=C\c1cc2ccccc2[nH]1)N/N=C/c1cc2ccccc2[nH]1` reads 84.6%. With `O=C1CCC(NC(=S)Nc2ccccc2)N1` (stereo not given), the growth is 106%.

Consider `COc1ccc(CNCCN2C(=O)c3ccc4c5c(ccc(c35)C2=O)C(=O)N(CCNCc2ccc(OC)cc2)C4=O)cc1`, for which the growth was -36.1% (active).

In the case of `O=C1c2cccnc2C(=O)c2nc3cc(N4CCN(C5CC5)CC4)ccc3nc21`, the growth is 26.2%.

Regarding `CCCCCCCCOc1ccc(/C=N/Nc2cc(C)nc3ccc(Cl)cc23)cc1`, the growth was -14.1% (active). The figure for `COc1ccc(-c2nc(SC)nc(N3CCOCC3)c2C#N)cc1` is 87.6%; for `CCCCCCNC(=O)Oc1ccc(/C(=C(/CC)Cc2ccccc2)c2ccc(OCCN(CC)CC)cc2)cc1` it is 35.2%. As to `COc1ccc2c(Nc3ccc(NS(C)(=O)=O)cc3)c3ccccc3nc2c1`, the growth was 2.19% (active). As for `Fc1ccc(C2CC(c3cccc(Nc4ccncc4)c3)=NN2c2ccc(Cl)cc2)cc1` (stereo not given), the growth is 24%.

Turning to `CCc1nc(C)cn1C(=O)OCc1nc2nc(Cl)nc(N3CCOCC3)c2[nH]1`, the growth is 6.91% (active). The result for `c1ccc(-c2nnc(Nc3ccc4c(c3)OCCO4)o2)c(NCc2ccncc2)c1` reads 21.1%; that for `COc1cc(C2CC(c3cccc(Nc4ccncc4)c3)=NN2c2ccccc2)cc(OC)c1OC` (stereo not given), 1.73% (active). The result for `Fc1ccc2nc3c(cc2c1)CSc1nnc(-c2ccc[nH]c2=S)n1N3` reads 101%; that for `CC(C)(C)CC(C)(C)Nc1c(-c2ccc3c(c2)OCO3)nc2cnccn12`, 69.4%; that for `CC(=O)N1c2ccccc2NC2=C(C(=O)N(C)C2(C)C)C1C` (stereo not given), 33.3%. Consider `COc1c(Cl)cc(Cl)c2ccc(C=C3C(=O)NC(=S)NC3=O)nc12`, for which the growth is 105%. The result for `CC(=O)N1N=C(c2cccc(Nc3ccncc3)c2)CC1c1ccc2c(c1)OCO2` (stereo not given) reads 77.7%; that for `O=C(Nc1ccc2cc3ccc(NC(=O)NC4CCCCC4)cc3nc2c1)NC1CCCCC1`, 9.49% (active). Consider `C=C(C)[C@@H]1CC[C@]2(C=O)CC[C@]3(C)[C@H](CC[C@@H]4[C@@]5(C)CCCNC(C)(C)[C@@H]5CC[C@]43C)[C@@H]12`, for which the growth was 49.1%. As for `COc1cc(C2NC(c3cc(OC)c(OC)c(OC)c3)C(C#N)(C#N)C2(C#N)C#N)cc(OC)c1OC` (stereo not given), the growth is 96.8%. The result for `O=C(c1ccccc1)N1N=C(c2ccc(-n3ccc(C(F)(F)F)n3)cc2)CC1c1ccc[nH]1` (stereo not given) reads 75.8%; that for `Cc1ccc(C2CC(c3cccc(Nc4ccncc4)c3)=NN2c2cc(Cl)cc(Cl)c2)cc1` (stereo not given), 1.74% (active); that for `Cc1cc(NC(=O)c2cnc(N3CCN(CCOCCOCCOCCOCCC(=O)N[C@H](C(=O)N4C[C@H](O)C[C@H]4C(=O)N[C@@H](C)c4ccc(-c5scnc5C)cc4)C(C)(C)C)CC3)cn2)c2ncccc2c1`, 1.53% (active). The result for `OC1(c2ccc(Cl)c(C(F)(F)F)c2)CCN(CCCC(c2ccc(F)cc2)c2ccc(F)cc2)CC1` reads -25.8% (active); that for `CCCCc1ccc(Nc2nnc(SCC(=O)NC(=O)NCC)s2)cc1`, 100%; that for `COc1ccc(C(=O)c2cc(C)c(OC)c(C)c2)c(OC)c1O`, 23.4%. The figure for `CNC(=O)Nc1ccc(-c2nc(N3CCOCC3)nc3c2cnn3C2CCOCC2)cc1` is 11.9%. As to `C[C@@H]1CN(Cc2ccc(/C=C/c3n[nH]c4ccc5nc(-c6cn[nH]c6C(F)(F)F)c6c(c5c34)CCCC6)cc2)C[C@H](C)O1`, the growth is 12.6%. The result for `CC(=O)O[C@H]1CC[C@@]2(C)[C@@H](CC[C@@H]3[C@@H]2CC[C@@]2(C)[C@H]3CC[C@]2(O)C(C)=O)C1` reads 97.6%; that for `O=C(Nc1cccc(Cl)c1)Oc1c(Br)c(Br)c(Br)c(Br)c1Br`, 99.7%. The result for `O=S(=O)(NCCNc1nccc(-c2c(-c3ccc(F)c(O)c3)nc3sccn23)n1)c1ccccc1` reads 52.8%; that for `C=C1C(=O)O[C@H]2[C@H]1CC/C(COC(=O)/C=C/c1c[nH]c3ccccc13)=C\CC[C@@]1(C)O[C@@H]21`, 5.13% (active).

For the compound `Cc1ccc2nc3c(cc2c1)CSc1nnc(-c2ccc[nH]c2=S)n1N3`, the growth was 91.9%.

Turning to `COc1cc(-c2cc(=O)oc3cc(O)ccc23)c(OC)c2c1OCO2`, the growth was 100%.

The values are drawn from PubChem BioAssay (NCI).
